Results reported in PubChem BioAssay (EPA / NIEHS).
The source made the active and inactive calls. How the source made its calls: active means hit-call score of the fitted dose curve at least 0.9, where 1 is the maximum; inactive means score below 0.9.

Read-out: not listed separately
Test: BSK_3C_SRB: Viability Assessment in the BioMAP Diversity Plus: 3C Assay (AID 2283023);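 further: fitted both ways against DMSO so a hit may be signal rise or drop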
Conditions: primary human endothelial cells (HUVEC)
In short: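 Cytotoxicity readout in parallel HUVEC 3C cultures: after 24 h compound exposure, cells fixed with 10% TCA, stained with 0.1% SRB and read at 560 nm. Gain or loss relative to DMSO fitted.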
In the case of `CCCCOC(=O)CCCCCCCC(=O)OCCCC`, the outcome is reported as “inactive”.
In the case of `c1ccc(CCc2ccccc2)cc1`, the AC50 is reported as 30.5 µM (active).
For `C=C(C)[C@H]1CC=C(C)C(=O)C1`, the outcome was “inactive”.
With `CC1(C)C2=CCCC(C)(C)[C@]23CC[C@H]1C3` the AC50 was 30.4 µM (active).
In the case of `C=CC(C)(O)CCC=C(C)C` (stereo not drawn), the outcome is reported as “inactive”.
With `CS(=O)(=O)c1ccc(C2=C(c3ccccc3)C(=O)OC2)cc1` the outcome was “inactive”.
With `COc1cc(Cl)c(OC)cc1N` the outcome was “inactive”.

Read-out: Matrix Metallopeptidase 1 (MMP1), MMP1 (gene 4312)
Test: BSK_BE3C_MMP1: BioMAP Diversity Plus: BE3C Assay for Matrix Metallopeptidase 1 (MMP1) Biomarker Activity (AID 2283024)
Conditions: primary human bronchial epithelial cells; actives raise or lower the signal
In short: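 In this multiplexed primary-cell system, human bronchial epithelium received chemicals for 24 h before an ELISA for MMP1. Values reflect bidirectional fits normalised to the DMSO baseline.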
For `CCCCOC(=O)CCCCCCCC(=O)OCCCC`, the outcome was “inactive”.
In the case of `c1ccc(CCc2ccccc2)cc1`, the AC50 is reported as 20 µM (active).
With `C=C(C)[C@H]1CC=C(C)C(=O)C1` the outcome was “inactive”.
In the case of `CC1(C)C2=CCCC(C)(C)[C@]23CC[C@H]1C3`, the outcome is reported as “inactive”.
In the case of `C=CC(C)(O)CCC=C(C)C` (stereo not drawn), the outcome is reported as “inactive”.
In the case of `CS(=O)(=O)c1ccc(C2=C(c3ccccc3)C(=O)OC2)cc1`, the outcome is reported as “inactive”.
With `COc1cc(Cl)c(OC)cc1N` the outcome was “inactive”.

Read-out: not listed separately
Test: BSK_3C_Vis: BioMAP Diversity Plus: 3C Assay for Morphology Visualization (AID 2283025);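 further: fitted both ways so gain or loss versus DMSO counts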;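 on AC50: light microscopy image of cell morphology used as background control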
Conditions: primary human endothelial cells (HUVEC)
In short: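 Light-microscopy morphology readout, 24 h exposure, human primary umbilical vein endothelium; analysed relative to DMSO with bidirectional fitting.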
With `CCCCOC(=O)CCCCCCCC(=O)OCCCC` the outcome was “inactive”.
With `c1ccc(CCc2ccccc2)cc1` the AC50 was 8.8 µM (active).
For `C=C(C)[C@H]1CC=C(C)C(=O)C1`, the outcome was “inactive”.
For `CC1(C)C2=CCCC(C)(C)[C@]23CC[C@H]1C3`, the AC50 was 37.4 µM (active).
For `CS(=O)(=O)c1ccc(C2=C(c3ccccc3)C(=O)OC2)cc1`, the outcome was “inactive”.
For `COc1cc(Cl)c(OC)cc1N`, the outcome was “inactive”.

Read-out: Pselectin, SELP (gene 6403)
Test: BSK_4H_Pselectin: BioMAP Diversity Plus: 4H Assay for Pselectin Biomarker Activity (AID 2283026)
Conditions: primary human endothelial cells (HUVEC); actives raise or lower the signal
In short: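 Bidirectional fits against DMSO gave the endpoint. Cells: primary human umbilical vein endothelium, chemical-treated for 24 h before ELISA detection of P-selectin.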
For `CCCCOC(=O)CCCCCCCC(=O)OCCCC`, the outcome was “inactive”.
For `c1ccc(CCc2ccccc2)cc1`, the AC50 was 35.7 µM (active).
For `C=C(C)[C@H]1CC=C(C)C(=O)C1`, the outcome was “inactive”.
For `CC1(C)C2=CCCC(C)(C)[C@]23CC[C@H]1C3`, the AC50 was 20 µM (active).
For `C=CC(C)(O)CCC=C(C)C` (stereo not drawn), the outcome was “inactive”.
In the case of `CS(=O)(=O)c1ccc(C2=C(c3ccccc3)C(=O)OC2)cc1`, the outcome is reported as “inactive”.
With `COc1cc(Cl)c(OC)cc1N` the outcome was “inactive”.

Read-out: not listed separately
Test: BSK_BE3C_SRB: Viability Assessment in the BioMAP Diversity Plus: BE3C Assay (AID 2283028);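 further: measured 24 h after chemical dosing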;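 on AC50: fitted both ways so AC50 may mark signal gain or loss versus DMSO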
Conditions: primary human bronchial epithelial cells
In short: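 Cytotoxicity read-out: SRB (0.1%) staining of TCA-fixed (10%) human lung bronchial epithelial cells, absorbance 560 nm, 24 h post-dosing. Curves fitted both directions relative to DMSO.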
For `CCCCOC(=O)CCCCCCCC(=O)OCCCC`, the outcome was “inactive”.
For `c1ccc(CCc2ccccc2)cc1`, the AC50 was 33.2 µM (active).
With `C=C(C)[C@H]1CC=C(C)C(=O)C1` the outcome was “inactive”.
In the case of `CC1(C)C2=CCCC(C)(C)[C@]23CC[C@H]1C3`, the outcome is reported as “inactive”.
For `C=CC(C)(O)CCC=C(C)C` (stereo not drawn), the outcome was “inactive”.
In the case of `CS(=O)(=O)c1ccc(C2=C(c3ccccc3)C(=O)OC2)cc1`, the outcome is reported as “inactive”.
For `COc1cc(Cl)c(OC)cc1N`, the outcome was “inactive”.

Read-out: Thrombomodulin, THBD (gene 7056)
Test: BSK_3C_Thrombomodulin: BioMAP Diversity Plus: 3C Assay for Thrombomodulin Biomarker Activity (AID 2283029)
Conditions: primary human endothelial cells (HUVEC); actives raise or lower the signal
In short: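 In a multiplexed primary-cell system, human umbilical vein endothelium received chemical and was assayed 24 h later for thrombomodulin by ELISA. Parallel cultures were SRB-stained (0.1% SRB after 10% TCA fixation, read at 560 nm) to flag cytotoxicity.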
For `CCCCOC(=O)CCCCCCCC(=O)OCCCC`, the outcome was “inactive”.
For `c1ccc(CCc2ccccc2)cc1`, the AC50 was 20 µM (active).
With `C=C(C)[C@H]1CC=C(C)C(=O)C1` the outcome was “inactive”.
For `CC1(C)C2=CCCC(C)(C)[C@]23CC[C@H]1C3`, the outcome was “inactive”.
For `C=CC(C)(O)CCC=C(C)C` (stereo not drawn), the outcome was “inactive”.
In the case of `CS(=O)(=O)c1ccc(C2=C(c3ccccc3)C(=O)OC2)cc1`, the outcome is reported as “inactive”.
For `COc1cc(Cl)c(OC)cc1N`, the outcome was “inactive”.

Read-out: Urokinase-type plasminogen activator receptor (uPAR), PLAUR (gene 5329)
Test: BSK_4H_uPAR: BioMAP Diversity Plus: 4H Assay for Urokinase-type plasminogen activator receptor (uPAR) Biomarker Activity (AID 2283030)
Conditions: primary human endothelial cells (HUVEC); actives raise or lower the signal
In short: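 uPAR level read by ELISA on HUVEC cultures (BioMAP 4H) 24 h post-dosing, analyzed for gain or loss relative to DMSO. Parallel SRB staining assessed overt cytotoxicity.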
For `CCCCOC(=O)CCCCCCCC(=O)OCCCC`, the outcome was “inactive”.
With `c1ccc(CCc2ccccc2)cc1` the AC50 was 32.2 µM (active).
In the case of `C=C(C)[C@H]1CC=C(C)C(=O)C1`, the outcome is reported as “inactive”.
In the case of `CC1(C)C2=CCCC(C)(C)[C@]23CC[C@H]1C3`, the outcome is reported as “inactive”.
In the case of `C=CC(C)(O)CCC=C(C)C` (stereo not drawn), the outcome is reported as “inactive”.
In the case of `CS(=O)(=O)c1ccc(C2=C(c3ccccc3)C(=O)OC2)cc1`, the outcome is reported as “inactive”.
For `COc1cc(Cl)c(OC)cc1N`, the outcome was “inactive”.
